# Data taken from PubChem BioAssay (EPA / NIEHS).
# Activity calls are given as the source filed them. The calls were made as follows: active = hit-call score of the fitted dose curve at least 0.9, where 1 is the maximum; inactive = score below 0.9.
# Assay: BSK_KF3CT_SRB: Viability Assessment in the BioMAP Diversity Plus: KF3CT Assay (AID 2283069);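 also: fitted for both signal gain and loss against DMSO baseline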
# Conditions: primary human keratinocytes with fibroblasts
# Protocol: BSK_KF3CT is a cell-based, multiplexed-readout assay that uses keratinocytes and foreskin fibroblasts, a human skin primary cell co-culture, with measurements taken at 24 hours after chemical dosing in a 96-well plate.BSK_KF3CT_SRB is an assay component measured in the BSK_KF3CT assay. It measures 0.1% sulforhodamine related to cell death using Sulforhodamine staining technology.Data from the assay component BSK_KF3CT_SRB was analyzed into 1 assay endpoint. This assay endpoint, BSK_KF3CT_SRB, was analyzed with bidirectional fitting relative to DMSO as the negative control and baseline of activity. Using a type of viability reporter, gain or loss-of-signal activity can be used to understand changes in the signaling. Furthermore, this assay endpoint can be referred to as a primary readout, because this assay has produced multiple assay endpoints where this one serves a signaling function. To generalize the intended target to other relatable targets, this assay endpoint is annotated to the cell morphology intended target family, where the subfamily is cell conformation.
# The levels of cell surface (or secreted, indicated by the prefix "s") biomarker endpoints were measured by ELISA. Overt cytotoxicity to cells in confluent adherent cultures (all systems other than the BT system) was assessed by measuring total protein levels using sulforhodamine B (SRB) staining in parallel cultures at the time of biomarker measurements, indicated as SRB endpoints. For proliferation assays for adherent cell types, individual cell types are cultured at sub-confluence and relative cell numbers quantified by SRB staining at time points optimized for each system (48 h: 3C and CASM3C systems; 72 h: BT and HDF3CGF systems; 96 h: SAg system). SRB was performed by staining cells with 0.1% SRB after fixation with 10% TCA and reading wells at 560 nm.Viability and proliferation of PBMC (T cells) was quantified by Alamar Blue reduction for the SAg and BT systems. For PBMC viability (referred to as PBMC Cytotoxicity within the assay endpoint names), cells were plated (75,000/well in a 96-well plate) and then chemical samples added for 1 h before addition of activators, SEB and TSST-1 (20 ng/mL final concentration each). Cells were incubated for 90 h. Then, Alamar Blue (20 uL/well) (Invitrogen, Cat DAL1100) was added for 6 h, and the plates were read with a fluorescence microplate reader at 546/580 nm (excitation/emission). For PBMC proliferation, cells were plated and activated as above but incubated for only 16 h prior to addition of Alamar Blue. Plates were read after 6 h.
Structure (SMILES),outcome,AC50
COC(=O)c1ccc(O)cc1,inactive,
CCCCN(CCCC)CCCC,inactive,
CC1(C)NC(=O)NC1=O,inactive,
COCCOC[C@H](CC1(C(=O)NC2CCC(C(=O)O)CC2)CCCC1)C(=O)Oc1ccc2c(c1)CCC2 (stereo not given in full),inactive,
O=C(O)Cc1ccccc1Nc1c(Cl)cccc1Cl,inactive,
O=c1[nH]cc(F)c(=O)[nH]1,inactive,
CN[C@H]1CC[C@@H](c2ccc(Cl)c(Cl)c2)c2ccc(S(N)(=O)=O)cc21,,30.6 µM (active)
CCCCCCCCCCO,inactive,
C=CCc1ccc(O)c(OC)c1,inactive,
CC1(C)CC(N=C=O)CC(C)(CN=C=O)C1 (stereo not given),inactive,
Cc1ccc(N(C)C)cc1,inactive,
Cc1cccc(Nc2cc(Cl)nc(SCC(=O)O)n2)c1C,inactive,
CCOC(=O)C(C)(C)Oc1ccc(Cl)cc1,inactive,
Cc1ccc(C(C)C)c(O)c1,inactive,
Cc1c(C(=O)O)c(O)cc2c1C(=O)c1c(O)c([C@@H]3O[C@H](CO)[C@@H](O)[C@H](O)[C@H]3O)c(O)c(O)c1C2=O,inactive,
Cc1nc(C)nc(N2C[C@@H](C)N(c3ccnc([C@@H](C)O)n3)[C@@H](C)C2)n1,inactive,
Nc1nc(N)c2nc(CNc3ccc(C(=O)N[C@@H](CCC(=O)O)C(=O)O)cc3)cnc2n1,inactive,
CC1=C(/C=C/C(C)=C/C=C/C(C)=C/CO)C(C)(C)CCC1,inactive,
CC(=O)C(C)=CC1C(C)=CCCC1(C)C (stereo not given),inactive,
O=C(O)CCCCC(=O)O,inactive,

Structure (SMILES),outcome,AC50
Nc1ccc2c(c1)C(=O)c1ccccc1C2=O,inactive,
CCc1c(C(=O)NN2CCCCC2)nn(-c2ccc(Cl)cc2Cl)c1-c1ccc(Br)cc1,,7.2 µM (active)
CNC(=O)[C@H]1O[C@@H](n2cnc3c(NCc4cc(Cl)ccc4OCc4cc(C)no4)ncnc32)[C@H](O)[C@@H]1N,inactive,
CCOc1ccc2c(c1)C(C)=CC(C)(C)N2,inactive,
O=C(OCCCCCOC(=O)c1ccccc1)c1ccccc1,inactive,
CCCCCCCCCCCC(=O)OC,inactive,
CC(=O)OCCOCCOCCOC(C)=O,inactive,
Cc1ccc(Cl)cc1,inactive,
Cc1ccc(C)c(C)c1,inactive,
CC=Cc1ccc(O)c(OC)c1,inactive,
CCCCc1ccc2c(n1)[C@@H](c1ccc(OC)cc1C[C@H](C)C(=O)O)[C@H](C(=O)O)[C@H]2c1ccc2c(c1)OCO2,inactive,
Oc1ccc2c(c1)OC[C@@H](N1CCC(O)(c3ccc(F)cc3)CC1)[C@H]2O,inactive,
CCCCCCCCCCCCCO,,31.9 µM (active)
Clc1cc(Cl)c(Cl)cc1Cl,inactive,
C[Si]1(C)O[Si](C)(C)O[Si](C)(C)O[Si](C)(C)O1,inactive,
OC[C@@H](O)[C@@H](O)[C@H](O)[C@H](O)CO,inactive,
NCC1(Cc2noc(=O)[nH]2)CCCCC1,inactive,
Cc1nc(-c2ccc3c(c2)CCN(CCC2CCC(NC(=O)/C=C/c4ccc(F)cc4)CC2)CC3)no1 (stereo not given),inactive,
Cc1ccc2ncccc2c1,inactive,
COc1ccc(S(=O)(=O)N2C(=O)[C@@](c3ccccc3OC)(N3C[C@H](O)C[C@H]3C(=O)N(C)C)c3cc(Cl)ccc32)c(OC)c1,inactive,
